Compound activity as filed in PubChem.
An excerpt weighted towards active compounds, which were near 12% of everything screened.
FMDV antiviral – blocks foot and mouth disease virus; AID 1159524; FMDV antiviral cell-based qHTS; Potency, µM (titrated, usually from 57.9 µM), for inactives: at the highest dose activity change, negative = inhibition, usual class: inhibitors; hit rate 1.2% among 410,000; calls by dose curve; tested in HEK293T cells; also: read-out not given here; potency is read from the fitted curve at half-maximal effect; % is scaled to controls: 0 for no effect and ±100 for the full control effect; nearly all actives have a fitted effect of over 45% in size
Sm TGR block – S. mansoni TGR enzyme inhibition; Q962Y6; purified TGR, DTNB reduction, TNB absorbance 405 nm; hit rate 3% among 360,000; Potency, µM (doses to about 114 µM), for inactives: at the top dose activity change, negative = inhibition, actives largely listed as inhibitors; active = well fitted inhibition curve with a large enough effect; inconclusive = small, poorly fitted or top-dose-only effect; inactive = no such curve, though single readings can be large or run the other way; also: potency is read from the fitted curve at half-maximal effect; % is scaled to controls: 0 for no effect and ±100 for the full control effect; nearly all actives have a fitted effect of over 60% in size
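TGR 20 nM + NADPH 100 uM (dispensed conc.), cpd preinc 15 min RT; start with NADPH (500 uM addition) then DTNB (15 mM addition). Kinetic TNB absorbance, 405 nm filter. Four-parameter Hill fit across titration.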
Cycloheximide cs – counter-screen for Shiga toxin inhibitors: cycloheximide protein synthesis inhibition; hit rate 12% among 300,000; cell reporter, cycloheximide protein synthesis inhibition counterscreen; max response, %; in the data active = max response mostly above about 13%, no sharp cut-off; inactive = mostly below about 14%; also: read at 38.3 µM for the half of the compounds with a filed dose; 0% is about no effect
Shiga toxin inh – inhibitors of Shiga toxin in Vero cells; Vero cells, Shiga toxin protein synthesis inhibition reporter; inhibition, % at 38.7 µM; hit rate 9.2% among 290,000; in the data active = inhibition mostly above about 28%, no sharp cut-off; inactive = mostly below about 43%; also: 0% is about no effect
An asterisk follows results filed as active; ? = inconclusive; / = not tested or not shown; + = active, no number.

SMILES	FMDV antiviral	Sm TGR block	Cycloheximide cs	Shiga toxin inh
c1ccc(Cn2ccc(-c3cnc(-c4ccccc4)s3)n2)cc1	-17%	-10%	41*	109*
O=C(Cc1ccccc1)N(Cc1cccnc1)c1nc2ccc(F)cc2s1	-3%	15%	/	/
O=C(NC(=S)NCCc1ccccc1)c1ccco1	49%	-18%	15	38
CN(C)S(=O)(=O)c1ccc2c(c1)/C(=C/c1cc3c([nH]1)CCCC3)C(=O)N2	21%	50µM*	/	/
O=C(Nc1ccc(-c2nc3cc(NC(=O)c4ccccc4F)ccc3o2)cc1)c1ccccc1F	6%	0%	/	/
CCCNC(=O)C(=O)N/N=C/c1cccs1	37%	-4%	21*	15
CN(c1ccccc1)S(=O)(=O)c1cccc(NC(=O)c2ccc3ncsc3c2)c1	35µM*	-4%	-1	-6
CC(C)CNC(=O)c1c(-c2ccccc2)c(-c2ccccc2)nn(C)c1=O	-15%	7%	/	/
CCCCSc1ncnc2c1c(-c1ccccc1)cn2-c1cccc(F)c1	5%	-1%	/	/
C/C(=N\Nc1ccc([N+](=O)[O-])cc1)c1ccc2c(c1)OCO2	16%	-1%	30*	81*
Fc1ccc(-c2cn3cc(C(F)(F)F)cc(Cl)c3n2)cc1	-11%	-21%	28*	103*
CCCc1cc2c(cc1NC(=O)c1ccc(C(C)(C)C)cc1)OCO2	43%	16%	22*	29*
Cc1nc2c(-c3ccc(F)cc3)cnn2c(N)c1-c1ccc(F)cc1	?	-4%	61*	93*
Cc1noc2nc(C(=O)O)nc(N3CCCCC3)c12	-9%	-2%	/	/
Cc1ccc(C(=O)Nc2cccc(-c3nc(CNC(=O)c4cccc(N(C)C)c4)c(C)o3)c2)s1	3%	/	/	/
Cc1ccc(NC(=O)COC(=O)Cc2c[nH]c3ccccc23)cc1F	-3%	50µM*	/	/
COC(=O)c1ccccc1NC(=O)c1cc(=O)c2ccc(C)c(C)c2o1	-21%	-1%	/	/
CCOC(=O)c1scc(-c2ccccc2)c1S(=O)(=O)N1CCN(c2ccccc2OC)CC1	-20%	-1%	/	/
COc1ccc(CN2CCCC(n3cc(C(=O)NC4CCCC4)nn3)C2)c2ccccc12 (stereo not given)	-6%	/	/	/
CCn1cc(/C=N/NC(=O)c2ccc3c(c2)OCO3)c(C)n1	27%	-2%	16*	48
CN(C)S(=O)(=O)c1ccc(C(=O)Nc2nnc(SCC(=O)NCC3CCCO3)s2)cc1 (stereo not given)	5%	-9%	-4	-19
Cc1ccc2nc(NCc3ccccc3)c(C=NCc3ccccc3)c(=O)n2c1	5%	5%	2	14
COc1ccc(Nc2nc(N)nc(CN(C)C3CCCCC3)n2)cc1	16%	17%	9	15
Cc1cccc(NCc2nc3ccccc3n2CCOc2ccccc2C)c1	8%	0%	/	/
O=C1CCCC(=O)N1c1ccc(Oc2ccc(Cl)cc2)cc1	-5%	-11%	22*	41*
SMILES	FMDV antiviral	Sm TGR block	Cycloheximide cs	Shiga toxin inh
CC(C)[C@@H](CO)NC(=O)c1ccc2c3n(nc2c1)-c1ccc(Cl)cc1CO3	0%	6%	34*	46*
O=[N+]([O-])c1cc(C=Nc2cccc3c(O)cccc23)ccc1Cl	/	40µM*	4	14
O=C(COc1ccc2oc3c(c2c1)CCCC3)Nc1ccc(Cl)cc1	0%	10%	/	/
O=C(Nc1cccnc1Cl)c1cccnc1Cl	-18%	1%	-4	-11
CCOc1ccc(Oc2cc(N)cc([N+](=O)[O-])c2)cc1	8%	9%	18	53*
Cc1cc2nc(-c3cccc(NC(=O)COc4ccc(C(C)C)cc4)c3)oc2cc1C	45%	1%	/	/
CCS(=O)(=O)N1Cc2ccccc2CC1C(=O)Nc1cccc(C)c1 (stereo not given)	69%	5%	37*	120*
COc1ccccc1CNC(=O)c1c2c(nc3ccccc13)C(=O)N(C1CCCCC1)C2	-20%	5%	/	/
c1ccc(COc2ccc(OCCCN3CCCC3)cc2)cc1	-16%	-6%	38*	+
CCOc1cc(C(=O)N/N=C(\C)Cc2ccc(OC)cc2)cc(OCC)c1OCC	-24%	-18%	-3	-18
O=C(Nc1ccccc1)OCCOc1cccc(Br)c1	31%	10%	2	8
Cc1ccc(-c2cc(NC(=O)COc3ccc(Cl)cc3C)on2)cc1	16%	3%	/	/
CCOc1ccc(C(=O)NCCc2ccccc2)cc1	/	10%	24*	32
COc1ccc2cc(OCC(=O)NNC(=O)Nc3ccc(C(C)=O)cc3)ccc2c1	20%	-18%	21*	48
Cc1ccccc1C(=O)NNC(=S)NC(=O)c1cccs1	2%	0%	21*	20
Cc1ccc(NC(=O)CCc2ccc(C)o2)c(Br)c1	64%	-7%	29*	31*
CC(c1ccccc1)c1nnc(NC(=O)Nc2ccccc2F)s1 (stereo not given)	36%	-2%	45*	72*
CCOC(=O)N1CCN(C(=O)c2ccc3c(c2)sc2nc(-c4ccc(OC)cc4)cn23)CC1	-11%	-1%	25*	51
Clc1ccc(-c2csc(NNC3=NCCCCC3)n2)cc1	-28%	-22%	26*	18
CC(=O)Nc1ccc(S(=O)(=O)Nc2nc3ccccc3nc2N2CCc3ccccc3C2)cc1	30%	-4%	47*	103*
Nc1nn(-c2ccccc2)nc1C(=O)OCc1ccccc1F	/	3%	31*	99
COc1ccc(NCc2ccccc2-c2nnc(-c3ccccc3)o2)cc1Cl	41%	0%	/	/
CSC1=NSC2=NC(=O)/C(=C\c3cccs3)C(=N)N12	-55%	2%	42*	42*
CCCCCNC(=O)C1CCC(Cn2c(=O)c3sccc3n(CC)c2=O)CC1 (stereo not given)	-10%	0%	/	/
COc1ccc2[nH]cc(C(=O)CNc3nc(C)cs3)c2c1	44%	4%	36*	141*
SMILES	FMDV antiviral	Sm TGR block	Cycloheximide cs	Shiga toxin inh
CCCC(=O)Nc1ccc(NC(=O)c2cccc(OC)c2)nc1	59%	12%	33*	119*
CC(=O)N/C(N)=N/c1nc(=O)c2ccccc2s1	49%	-4%	35*	55*
CCC1CN(C(=O)Nc2ccccc2F)c2cc(C)ccc2O1 (stereo not given)	-17%	1%	/	/
O=C(/C=C/c1ccc(F)cc1)NCc1ccco1	35%	-9%	46*	94*
CN(C)/C=C/C(=O)c1ccc(F)cc1	1%	-26%	21*	99
CCCC(=O)Nc1cccc(NC(=O)c2ccc3c(c2)OCO3)c1	13%	-23%	13	38
CCC(=O)OC1=C(C(C)=O)N(Cc2ccccc2)S(=O)(=O)c2ccccc21	-18%	-29%	/	/
CCCCC1CCC(C(=O)N2CC(=O)Nc3ccc(C)cc3C2c2ccc(F)cc2)CC1 (stereo not given)	-26%	-5%	/	/
COc1ccc(CNC(=O)CSc2ncc(S(=O)(=O)c3ccc(C)c(Cl)c3)c(=O)[nH]2)cc1	-5%	-4%	/	/
